The list is not random: actives were taken first. Their share in the collection is about 6.2%.
HT1080 IDH1KD tx – HT-1080 IDH1 knockdown cell toxicity (counter line); HT-1080 IDH1 knockdown viability, ATP luminescence, 48 h; Potency, µM (series often up to 46.1 µM), for the others: at the top dose activity, negative = toxicity, most hits filed as cytotoxic; 360,000 compounds, 2% hits; AID 686971;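 further: 0% = DMSO wells and -100% = cell-free medium wells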
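In this qHTS, HT-1080 cells depleted of IDH1 are exposed for 48 h at 37 °C to compound titrations. Toxicity is scored from CellTiter-Glo luminescence, with DMSO as full viability and medium alone as none.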
HT1080-NT tox – kills 2HG-producing HT-1080-NT fibrosarcoma cells | 360,000 compounds, 1.6% hits | Potency, µM (highest dose often 46.1 µM), inactives show top-dose activity, negative = less viability, actives largely listed as cytotoxic | HT-1080-NT fibrosarcoma viability, CellTiter-Glo ATP luminescence, 48 h | AID 686970;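 further: NT is the 2HG producing partner of a matched IDH1 knockdown line; 0% = DMSO-treated cells and -100% = media-only wells without cells; nearly all actives have a fitted effect of over 55% in size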
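Compounds were tested in concentration-response format on HT-1080-NT cells for 48 hours at 37 degrees C. Cell viability came from CellTiter-Glo luminescence; curves were classified by r2, response magnitude and activity.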
ATXN2 expr inh – reduces ATXN2 reporter expression in HEK-293 cells; AID 1745845; 360,000 compounds, 0.72% hits; Potency, µM (doses to about 57 µM), for inactives: at the highest dose activity change, negative = inhibition, hits mostly inhibitors; HEK-293 ATXN2-luciferase reporter, luminescence, 24 h; further: on the % scale 0 is the no-effect control and ±100 the full control effect; nearly all actives have a fitted effect of over 55% in size
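qHTS (up to 57 uM final) was run with 24 h compound exposure of reporter cells at 37 °C. Each well was multiplexed: SteadyGlo luminescence measured ATXN2-luciferase expression after a fluorogenic Gly-Phe-AFC viability readout (25 uM final).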
ATXN viability – viability counter-screen for ATXN expression inhibitors; S2 cells (HEK-293 line with an ATXN2-luciferase reporter) viability, CellTiter-Fluor protease fluorescence, 24 h; Potency, µM (top dose mostly 56.7 µM), actives largely listed as cytotoxic; 400,000 compounds, 0.49% hits; further: nearly all actives have a fitted effect of over 40% in size
KB-3-1 tox – kills parental KB-3-1 adenocarcinoma cells; KB-3-1 viability, CellTiter-Glo ATP luminescence, 72 h; AID 1347075; 400,000 compounds, 1.4% hits; Potency, µM (titrated, usually from 46.1 µM), usual class: cytotoxic; further: on the % scale 0 is the no-effect control and ±100 the full control effect; nearly all actives have a fitted effect of over 60% in size
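Cells are dispensed, compounds pinned in, plates held at 37 °C for 72 h, then CellTiter-Glo is added and luminescence read after 10 minutes. Cell line: parental KB-3-1 in phenol-red-free DMEM, 10% FBS.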
KB-V1 cytotox – KB-V1 MDR subline cytotoxicity | 400,000 compounds, 3.4% hits | Potency, µM (top dose mostly 46.1 µM), most hits filed as cytotoxic | KB-V1 MDR cells viability, CellTiter-Glo, 72 h | AID 1347076; further: on the % scale 0 is the no-effect control and ±100 the full control effect; nearly all actives have a fitted effect of over 60% in size
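Following 72 h at 37 degrees C with compound, KB-V1 cell viability was read by CellTiter-Glo luminescence, medium being phenol-red-free DMEM plus 10% FBS; concentration-response parameters came from normalized, curve-fitted qHTS data.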
An asterisk follows results filed as active; i = inactive; u = inconclusive; x = not tested or not shown; [ ] = remark or other dose. The call rests on the fitted dose curve; in most records, active means well fitted curve in the direction sought with a large enough effect; inconclusive means small, poorly fitted or top-dose-only effect, or another doubt; inactive means no such curve, though single readings can be large; an effect the other way counts as inactive or inconclusive. Potency means the concentration at half of the fitted maximal effect.

SMILES	HT1080 IDH1KD tx	HT1080-NT tox	ATXN2 expr inh	ATXN viability	KB-3-1 tox	KB-V1 cytotox
COC1=C(OC)C(=O)C(Sc2ccc3ccccc3c2)=CC1=O	16µM*	u	u	x	u	2.6µM*
CCc1nnc(NC(=O)CSc2nnc(C3CCCCC3)n2-c2cccc(Cl)c2)s1	4%	3%	8%	i	i	4.1µM*
CCn1c(N2CCN(C(=S)NCC(C)C)CC2)nc2ccccc21	0%	0%	-15%	i	i	10µM*
Cc1ccccc1Cn1c(SCc2ccc(C(=O)NC(C)c3ccccc3)cc2)nc2ccncc21 (centres undefined)	x	x	-9%	u	i	i
O=C(Nc1ccc2c(c1)OCCO2)C(c1ccnc2ccccc12)n1c(=O)c(-c2ccco2)nc2ccccc21 (centres undefined)	0%	8%	x	x	i	i
CC(=O)Nc1ccc(Oc2sc(C(=O)c3ccccc3)c(N)c2C#N)cc1	16µM*	u	-2%	i	i	i
COc1cccc(F)c1C(C[N+](=O)[O-])c1c(N)n(C)c(=O)n(C)c1=O (centres undefined)	5.8µM*	10µM*	x	20µM*	u	u
CC1=C(C(=O)Nc2ccc(F)cc2F)C2(CCCCCC2)OC1=O	x	x	x	x	u	i
COc1cccc2sc(N(CCCN(C)C)C(=O)c3ccc(S(=O)(=O)N4CCc5ccccc5C4)cc3)nc12	u	u	u	u	i	i
COc1ccc(-c2ocnc2C(=O)NCc2nn(-c3ccccc3)nc2C)cc1	16µM*	u	x	i	i	u
COc1ccc(N2CCN(C(=O)CSc3nnc(-c4cc5ccccc5cc4O)n3C)CC2)cc1	u	u	-16%	i	18µM*	2.3µM*
O=c1cc(-c2ccc(F)cc2)nc(SCc2nc(-c3cccc(C(F)(F)F)c3)no2)[nH]1	x	x	x	x	i	i
O=C(Oc1cccc2cccnc12)c1ccc(N2C(=O)C3C4CCC(C4)C3C2=O)cc1 (centres undefined)	13µM*	16µM*	-23%	i	i	i
O=C(NC1CCN(C(=O)Nc2ccc(F)cc2)CC1)c1ccc(F)cc1	19%	u	-11%	i	i	i
CCCCNC(=O)c1nc(-c2cc3ccccc3[nH]2)oc1-c1ccccc1	-9%	-16%	x	x	i	8.2µM*
Cc1ncoc1C(=O)N1CCCC(CCC(=O)NCc2ccccc2F)C1 (centres undefined)	-11%	u	14%	i	u	u
COc1ccc(-n2cc(-c3ccc(C)cc3)[n+]3c2SCC3)cc1	2.3µM*	2.9µM*	u	i	u	i
CC(CNC(=O)c1csc2c1CCCCC2)c1ccccc1 (centres undefined)	x	x	40%	i	i	i
COc1cc(/C=C/c2nc3ccccc3c(=O)[nH]2)cc(OC)c1OC	u	u	22%	i	2.9µM*	i
CC1(C)CC(=O)C(=Cc2cn(-c3ccccc3)nc2-c2ccccc2)C(=O)C1	15%	2%	x	u	i	u
Cc1cc(C)c2nc(C(F)(F)F)c(C#N)c(N)c2c1	5%	11%	17%	i	u	u
COc1ccc(-c2csc(NC(=O)CSc3nnc(Nc4ccccc4C)s3)n2)cc1	21µM*	21µM*	-35%	u	i	i
Cc1cnc(SCc2ccccn2)nc1C1CCCN(C(=O)c2coc3c2C(=O)CCC3)C1 (centres undefined)	x	x	x	i	x	x
Cc1cccc(N2CCN(S(=O)(=O)c3ccc4c(c3)C(C)(C)C(=O)N4C)CC2C)c1 (centres undefined)	0%	-16%	-12%	i	i	i
CCOC(=O)C1=C(COC(=O)CCc2ccc(CC)cc2)NC(=O)NC1C (centres undefined)	11%	3%	8%	i	i	i
SMILES	HT1080 IDH1KD tx	HT1080-NT tox	ATXN2 expr inh	ATXN viability	KB-3-1 tox	KB-V1 cytotox
CN1CCN(NC(=O)c2cc(-c3ccc(Br)s3)nc3ccccc23)CC1	23µM*	21µM*	-24%	i	i	i
COc1ccc(CC(=O)Nc2c(C(=O)N3CCN(c4ncccn4)CC3)oc3ccccc23)cc1	u	u	-3%	u	i	i
O=Cc1cc2ccccc2nc1SCc1ccc(Cl)cc1	7.3µM*	5.2µM*	-21%	u	6.5µM*	u
N#Cc1nc(Cc2cccc3ccccc23)oc1NCc1ccco1	u	-2%[9.24 µM]	0%	i	i	u
CC(=O)c1ccc(Nc2cc(C)nc3c(C)cccc23)cc1	3.7µM*	5.2µM*	x	u	i	2.9µM*
CCn1cc([N+](=O)[O-])c(C(=O)N2N=C(c3ccc4ccccc4c3)CC2c2ccccc2O)n1 (centres undefined)	21µM*	23µM*	u	u	u	i
CNC(=O)COC(=O)c1ccccc1C(=O)c1ccc(Cl)c([N+](=O)[O-])c1	23µM*	12µM*	x	10µM*	i	u
NC(c1ccccc1)c1cccs1 (centres undefined)	12%	8%	14%	i	i	i
CC(C)c1ccc(NC(=O)CN2C(=O)C3(SCC(=O)N3c3ccc(F)cc3)c3ccccc32)cc1 (centres undefined)	x	x	-25%	i	u	i
CCCn1nc(C(=O)N2CC(=O)Nc3ccccc32)c2ccccc2c1=O	u	u	-13%	i	8.2µM*	21µM*
Nc1nc(CCl)nc(Nc2cccc3ccccc23)n1	u	0.52µM*	x	u	u	u
COc1ccc(-n2nnnc2SCC(=O)NC2CC2)cc1	-3%	2%	3%	i	i	i
Cc1ccccc1OCCNc1cc(N2CCCCC2)ccc1[N+](=O)[O-]	-19%	-14%	11%	u	i	u
CCn1c(Cl)c(C=O)s/c1=N\S(=O)(=O)c1ccccc1	8.2µM*	13µM*	13µM*	14µM*	u	u
Cc1ccc(C)c(NC(=O)c2cc(S(=O)(=O)NCCc3ccccc3)ccc2F)c1	x	x	u	u	i	u
Cc1ccc(-n2[nH]c(C)c(C=Nc3ccc(C)cn3)c2=O)cc1	0%	7.9µM*	3%	i	u	u
COc1ccc(-c2oc3ccccc3c(=O)c2OC(=O)c2ccc(C)cc2)cc1	16%	20%	53%	i	u	12µM*
Oc1ccccc1-c1nc(NCCN2CCOCC2)c2ccccc2n1	21µM*	21µM*	-16%	u	u	16µM*
OC(CNCCc1ccccc1)COc1ccc(OCC(O)CNCCc2ccccc2)cc1 (centres undefined)	23µM*	u	28µM*	u	21µM*	u

High-throughput results (PubChem BioAssay)
